Compounds with a hit are over-represented: about 8% of the library has one in this group of screens.
MCF10A rerep: A quantitative high throughput screen for small molecules that induce DNA re-replication in MCF 10a normal breast cells | hit rate 2.9% among 350,000 | Potency, µM (highest dose often 46.1 µM), actives largely listed as activators | MCF 10A DNA re-replication, Hoechst nuclear intensity, 48 h; further: nearly all actives have a fitted effect of over 50% in size
KB-V1 MDR tox: qHTS assay for MDR1-selective chemotherapeutics: Primary screen using the drug-selected MDR subline cells KB-V1. KB-V1 MDR cells viability, CellTiter-Glo, 72 h. Potency, µM (series often up to 46.1 µM), most hits filed as cytotoxic. hit rate 3.4% among 400,000; further: nearly all actives have a fitted effect of over 60% in size
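In this primary screen, KB-V1 cells overexpressing P-gp are incubated with library compounds (lowest to highest concentration) for 72 h at 37 degrees C before a luminescent ATP viability read.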
SW480 rereplic: A quantitative high throughput screen for small molecules that induce DNA re-replication in SW480 colon adenocarcinoma cells | SW480 DNA re-replication, Hoechst DNA content imaging, 48 h | Potency, µM (doses to about 46.1 µM), most hits filed as activators | hit rate 1.8% among 340,000; further: nearly all actives have a fitted effect of over 55% in size
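Hoechst fluorescence of nuclei (405 nm excitation, 500-530 nm emission) measured by plate-scanning imager after 48 hr compound exposure at 37 C; re-replication scored as increased number of nuclei with elevated intensity.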
KB-3-1 cytotox: qHTS assay for MDR1-selective chemotherapeutics: Primary screen using the parental adenocarcinoma cell KB-3-1. KB-3-1 viability, CellTiter-Glo ATP luminescence, 72 h. Potency, µM (top dose mostly 46.1 µM), usual class: cytotoxic. hit rate 1.4% among 400,000; further: nearly all actives have a fitted effect of over 60% in size
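Parental KB-3-1 viability, qHTS format: 72 h compound exposure, 37 °C; CellTiter-Glo; media-only wells and DMSO plates as controls; concentration-effect fits on corrected data.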
HT1080-NT tox: qHTS for induction of synthetic lethality in tumor cells producing 2HG: qHTS for the HT-1080-NT fibrosarcoma cell line. hit rate 1.6% among 360,000. Potency, µM (doses to about 46.1 µM), actives largely listed as cytotoxic. AID 686970, 2013. HT-1080-NT fibrosarcoma viability, CellTiter-Glo ATP luminescence, 48 h;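 further: NT is the 2HG producing partner of a matched IDH1 knockdown line; nearly all actives have a fitted effect of over 55% in size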
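Viability by CellTiter-Glo luminescence after 48 h compound exposure at 37C of HT-1080-NT cells (750/well, RPMI, 5% FBS). % activity scaled between DMSO wells and medium-only wells, then curve-fitted and categorized by curve class.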
HT1080 IDH1KD tx: qHTS for induction of synthetic lethality in tumor cells producing 2HG: qHTS for the HT-1080-IDH1KD cell line; HT-1080 IDH1 knockdown viability, ATP luminescence, 48 h; Potency, µM (doses to about 46.1 µM), hits mostly cytotoxic; hit rate 2% among 360,000; AID 686971, 2013
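Luminescent ATP read-out (CellTiter-Glo, 10 min at room temperature) after 48 h compound exposure at 37 °C gave viability of IDH1-knockdown HT-1080 cells. Activity was normalised to DMSO and cell-free wells, then fitted as concentration-response curves.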
Numbers stand for hits; ! = not confirmed by another sample; [ ] = dose if it differs, or a comment. The call rests on the fitted dose curve; in most records, active means well fitted curve in the direction sought with a large enough effect; inconclusive means small, poorly fitted or top-dose-only effect, or another doubt; inactive means no such curve, though single readings can be large; an effect the other way counts as inactive or inconclusive.

COc1cc(C(=O)Nc2ccc3c(c2)ncn3C)cc(OC)c1OC was read as MCF10A rerep 3.66µM, KB-V1 MDR tox inconclusive, SW480 rereplic inconclusive, KB-3-1 cytotox inconclusive, HT1080-NT tox inconclusive and HT1080 IDH1KD tx inconclusive.
`CCN(CC)c1ccc2cc(C=O)c(=O)oc2c1` gave MCF10A rerep 11.6µM, KB-V1 MDR tox inactive, SW480 rereplic inconclusive, KB-3-1 cytotox inconclusive, HT1080-NT tox inactive and HT1080 IDH1KD tx inactive.
Screening Cc1ccc(NC(=S)NCc2ccccc2)cc1S(=O)(=O)N1CCCCC1 returned MCF10A rerep inactive, KB-V1 MDR tox 13µM, SW480 rereplic inconclusive, KB-3-1 cytotox inconclusive, HT1080-NT tox inactive and HT1080 IDH1KD tx inactive.
For CN(C)c1ccc(C=NNC(=S)Nc2ccc(F)cc2)cc1 the results were MCF10A rerep 21µM, KB-V1 MDR tox inactive, SW480 rereplic inconclusive, KB-3-1 cytotox inactive, HT1080-NT tox inactive and HT1080 IDH1KD tx inactive.
`COc1ccc(N2CCN(C(=O)CSc3nnnn3-c3ccc4c(c3)OCCO4)CC2)cc1` gave MCF10A rerep 16µM, KB-V1 MDR tox 21µM, SW480 rereplic inactive, KB-3-1 cytotox inactive, HT1080-NT tox inactive and HT1080 IDH1KD tx inactive.
Screening C=CCN1C(=O)/C(=C/c2ccc(O)c(OC)c2)S/C1=N/c1nccs1 returned MCF10A rerep 18µM, KB-V1 MDR tox 15µM, SW480 rereplic inconclusive, KB-3-1 cytotox inactive, HT1080-NT tox inactive and HT1080 IDH1KD tx inconclusive.
Screening COCCN1C(=O)N(c2cccc(C)c2)C(=O)C1CC(=O)Nc1ccc(OC)cc1 (stereo not drawn) returned MCF10A rerep inactive, KB-V1 MDR tox inactive, SW480 rereplic inconclusive, KB-3-1 cytotox inactive, HT1080-NT tox inactive and HT1080 IDH1KD tx inactive.
Screening CCC(=O)N1N=C(c2cccs2)CC1c1ccc(C)cc1 (stereo not drawn) returned MCF10A rerep inactive, KB-V1 MDR tox inactive, SW480 rereplic inactive, KB-3-1 cytotox inactive, HT1080-NT tox inactive and HT1080 IDH1KD tx inactive.
Screening CCOC(=O)C1C(c2ccccc2)C(C(=O)OCC)S(=O)(=O)C(CCN(CC)CC)S1(=O)=O (stereo not drawn) returned MCF10A rerep inactive, KB-V1 MDR tox inactive, SW480 rereplic inactive, KB-3-1 cytotox inactive, HT1080-NT tox inactive and HT1080 IDH1KD tx inactive.
CCOc1ccc(-c2ccc(SCC(=O)NCC3CCCO3)nn2)cc1 (stereo not drawn) was read as MCF10A rerep inactive, KB-V1 MDR tox inconclusive, SW480 rereplic inactive, KB-3-1 cytotox inactive, HT1080-NT tox inactive and HT1080 IDH1KD tx inactive.
Cc1cc(OCc2cc(C(=O)N3CCN(CC4CC4)CC3)no2)cc(C)c1Cl was read as MCF10A rerep inactive, KB-V1 MDR tox inactive, SW480 rereplic inconclusive, KB-3-1 cytotox inconclusive, HT1080-NT tox inactive and HT1080 IDH1KD tx inconclusive.
`O=c1ccsn1Cc1ccccc1` gave MCF10A rerep inconclusive, KB-V1 MDR tox inactive, SW480 rereplic 18.4µM, KB-3-1 cytotox inactive, HT1080-NT tox inconclusive and HT1080 IDH1KD tx 23.1µM.
For O=[N+]([O-])c1ccc(CSc2nc3ccccc3o2)cc1 the results were MCF10A rerep inactive, KB-V1 MDR tox inactive, SW480 rereplic inactive, KB-3-1 cytotox inactive, HT1080-NT tox inactive and HT1080 IDH1KD tx inactive.
CCOC(=O)C1=C(CSc2nc(-c3ccccc3)ccc2C#N)OC(N)=C(C#N)C1c1ccccc1 (stereo not drawn) was read as MCF10A rerep inconclusive, KB-V1 MDR tox inactive, SW480 rereplic 15µM, KB-3-1 cytotox inactive, HT1080-NT tox inactive and HT1080 IDH1KD tx inactive.
`Cc1ccc(C=Nc2ccccc2C(N)=O)s1` gave MCF10A rerep 3.66µM, KB-V1 MDR tox inactive, SW480 rereplic 4.61µM, KB-3-1 cytotox 23.1µM, HT1080-NT tox 5.17µM and HT1080 IDH1KD tx 3.26µM.
For CN(Cc1cnc2nc(N)nc(N)c2n1)c1ccc(C(=O)N[C@@H](CCC(=O)O)C(=O)O)cc1 the results were MCF10A rerep inactive, KB-V1 MDR tox 0.029µM!, SW480 rereplic inconclusive, KB-3-1 cytotox 0.065µM!, HT1080-NT tox 0.0052µM! and HT1080 IDH1KD tx 0.046µM!.
COc1ccc(-c2oc3cccnc3c2C#CCO)cc1 was read as MCF10A rerep inactive, KB-V1 MDR tox inactive, SW480 rereplic inactive, KB-3-1 cytotox inactive, HT1080-NT tox inactive and HT1080 IDH1KD tx inactive.
`COc1cccc(N2CC(C(=O)NNC(=O)c3ccc(Cl)cc3)CC2=O)c1` (stereo not drawn) gave MCF10A rerep inactive, KB-V1 MDR tox inactive, SW480 rereplic inactive, KB-3-1 cytotox inactive, HT1080-NT tox inactive and HT1080 IDH1KD tx inactive.
For C[C@H](NC(=O)c1nc[nH]c1C(=O)N[C@H](C)c1ccccc1)C(=O)OC(C)(C)C the results were MCF10A rerep inactive, KB-V1 MDR tox inconclusive, SW480 rereplic inactive, KB-3-1 cytotox inactive, HT1080-NT tox inactive and HT1080 IDH1KD tx inactive.
CC1=NN(c2nc3ccccc3[nH]2)C(=O)/C1=C/N(C)C was read as MCF10A rerep inactive, KB-V1 MDR tox inconclusive, SW480 rereplic inactive, KB-3-1 cytotox 5.8µM, HT1080-NT tox 20.6µM and HT1080 IDH1KD tx 2.91µM.
CN1CCN(c2ccc(CNC(=O)C3Cc4c(-c5ccccc5)ccnc4O3)cc2)CC1 (stereo not drawn) was read as KB-V1 MDR tox inactive, KB-3-1 cytotox inactive, HT1080-NT tox inactive and HT1080 IDH1KD tx inconclusive.
COc1ccc(CCCc2nnc(SCC(=O)Nc3cc(C)ccc3C)o2)cc1 was read as MCF10A rerep inactive, KB-V1 MDR tox inactive, SW480 rereplic inactive, KB-3-1 cytotox inactive, HT1080-NT tox inactive and HT1080 IDH1KD tx inactive.
NCCCn1c(C(=O)c2cc(Cl)c(N)c(Cl)c2)c2ccc([N+](=O)[O-])cc2[n+]1[O-] was read as MCF10A rerep inactive, KB-V1 MDR tox inactive, SW480 rereplic 1µM, KB-3-1 cytotox inconclusive, HT1080-NT tox inconclusive and HT1080 IDH1KD tx inactive.
`COc1cccc(C2C=C(c3cccs3)Nc3ncnn32)c1OC` (stereo not drawn) gave MCF10A rerep inactive, KB-V1 MDR tox inactive, SW480 rereplic inactive, KB-3-1 cytotox inactive, HT1080-NT tox inactive and HT1080 IDH1KD tx inactive.
`C[C@H](CO)N1C[C@H](C)[C@@H](CN(C)C(=O)Nc2ccccc2)Oc2ncc(C#CC3CCCCC3)cc2C1=O` gave KB-V1 MDR tox inactive, KB-3-1 cytotox inactive, HT1080-NT tox inactive and HT1080 IDH1KD tx inactive.
For Cc1ccc(CNC(=O)c2cc3c(=O)n4ccccc4nc3n(Cc3ccco3)c2=N)cc1 the results were MCF10A rerep 7.9µM, KB-V1 MDR tox inactive, SW480 rereplic 16µM, KB-3-1 cytotox inactive, HT1080-NT tox inactive and HT1080 IDH1KD tx inactive.
Cc1cccc(C)c1-n1nnnc1C(c1ccnc2ccccc12)N(CCN(C)C)Cc1ccccc1 (stereo not drawn) was read as KB-V1 MDR tox inconclusive, KB-3-1 cytotox inconclusive, HT1080-NT tox 21µM and HT1080 IDH1KD tx 21µM.
